Test results published in PubChem BioAssay AID1159580 (chemical genetic matrix, 2015).
The whole screen tested about 5,500 compounds, of which about 2,000 (36%) were called active. Another 18% or so got no clear call; they are omitted. Cut-off read from the data, not from the text of the source: active = normalized growth mostly below about 0.91 (no sharp cut-off); inconclusive = no clear call, values can overlap the other calls; inactive = mostly above about 0.92. Some of the results follow.

Experiment: chemical genetic growth profiling, strain panel (AID 1159580);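 note: tested at 20 µM; growth read once vehicle control cultures reached saturation at 30 °C; 1 = growth at the plate median or of vehicle wells; lower values mean less growth of the strain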
Conditions: growth OD

Measured: normalized growth

Oc1ccc2c(c1)OCC1(O)Cc3cc(O)c(O)cc3C21 (configuration not stated)
inactive: S. cerevisiae deletion strains, locus YJL187C, strain SWE1, hits give low values 1.02 | S. cerevisiae deletion strains, locus YJR066W, strain TOR1, hits give low values 0.906 | S. cerevisiae deletion strains, locus YKL009W, strain mrt4, hits give low values 1.03 | S. cerevisiae deletion strains, locus YKL068W, hits give low values 0.997 | S. cerevisiae deletion strains, locus YKL085W, strain MDH1 (second series), hits give low values 0.978 | S. cerevisiae deletion strains, locus YKL085W, strain MDH1, hits give low values 0.978 | S. cerevisiae deletion strains, locus YKL160W, strain elf1, hits give low values 1.02 | S. cerevisiae deletion strains, locus YKR001C, strain vps1, hits give low values 1.03 | S. cerevisiae deletion strains, locus YKR026C, strain gcn3, hits give low values 1.04 | S. cerevisiae deletion strains, locus YKR091W, strain srl3, hits give low values 1.02 | S. cerevisiae deletion strains, locus YLL001W, strain dnm1, hits give low values 1.03 | S. cerevisiae deletion strains, locus YLL026W, hits give low values 1.02 | S. cerevisiae deletion strains, locus YLL041C, strain sdh2, hits give low values 1.02 | S. cerevisiae deletion strains, locus YLR027C, strain aat2, hits give low values 1.01 | S. cerevisiae deletion strains, locus YLR039C, strain RIC1, hits give low values 0.991 | S. cerevisiae deletion strains, locus YLR058C, strain SHM2, hits give low values 0.959 | S. cerevisiae deletion strains, locus YLR102C, strain apc9, hits give low values 0.991 | S. cerevisiae deletion strains, locus YLR113W, strain HOG1, hits give low values 1.05 | S. cerevisiae deletion strains, locus YLR221C, strain rsa3, hits give low values 1.02 | S. cerevisiae deletion strains, locus YLR258W, strain gsy2, hits give low values 1.03 | S. cerevisiae deletion strains, locus YLR262C, strain YPT6 (second series), hits give low values 1.04 | S. cerevisiae deletion strains, locus YLR268W, strain sec22, hits give low values 1.05 | S. cerevisiae deletion strains, locus YLR320W, strain mms22, hits give low values 1.04 | S. cerevisiae deletion strains, locus YLR342W, strain FKS1 (second series), hits give low values 1.05 | S. cerevisiae deletion strains, locus YLR342W, strain FKS1, hits give low values 1.03 | S. cerevisiae deletion strains, locus YLR357W, strain rsc2, hits give low values 1.03 | S. cerevisiae deletion strains, locus YLR370C, strain arc18, hits give low values 1.02 | S. cerevisiae deletion strains, locus YLR371W, strain rom2, hits give low values 0.988 | S. cerevisiae deletion strains, locus YLR384C, strain iki3, hits give low values 1.02 | S. cerevisiae deletion strains, locus YLR418C, strain cdc73, hits give low values 0.991 | S. cerevisiae deletion strains, locus YML016C, strain PPZ1, hits give low values 0.997 | S. cerevisiae deletion strains, locus YML032C, strain rad52, hits give low values 1.05 | S. cerevisiae deletion strains, locus YML120C, strain ndi1, hits give low values 1.03 | S. cerevisiae deletion strains, locus YML124C, strain tub3, hits give low values 0.999 | S. cerevisiae deletion strains, locus YMR058W, strain fet3, hits give low values 1.02 | S. cerevisiae deletion strains, locus YMR078C, strain ctf18, hits give low values 0.988 | S. cerevisiae deletion strains, locus YMR125W, strain sto1, hits give low values 1.04 | S. cerevisiae deletion strains, locus YMR129W, hits give low values 1.02 | S. cerevisiae deletion strains, locus YMR205C, strain PFK2, hits give low values 1.06 | S. cerevisiae deletion strains, locus YMR223W, strain ubp8, hits give low values 0.981 | S. cerevisiae deletion strains, locus YMR231W, strain pep5, hits give low values 1 | S. cerevisiae deletion strains, locus YMR307W, strain GAS1, hits give low values 1.11 | S. cerevisiae deletion strains, locus YNL067W, strain RPL9B, hits give low values 0.959 | S. cerevisiae deletion strains, locus YNL071W, strain lat1, hits give low values 1.03 | S. cerevisiae deletion strains, locus YNL128W, strain TEP1, hits give low values 0.983 | S. cerevisiae deletion strains, locus YNL183C, strain NPR1, hits give low values 0.948 | S. cerevisiae deletion strains, locus YNL209W, strain ssb2, hits give low values 1.01 | S. cerevisiae deletion strains, locus YNL233W, strain BNI4, hits give low values 1 | S. cerevisiae deletion strains, locus YNL248C, strain rpa49, hits give low values 1.03 | S. cerevisiae deletion strains, locus YNL250W, strain rad50, hits give low values 0.957 | S. cerevisiae deletion strains, locus YNL271C, strain bni1, hits give low values 0.983 | S. cerevisiae deletion strains, locus YNL298W, strain CLA4, hits give low values 0.996 | S. cerevisiae deletion strains, locus YNL307C, strain MCK1, hits give low values 0.994 | S. cerevisiae deletion strains, locus YNL322C, strain KRE1 (second series), hits give low values 1.02 | S. cerevisiae deletion strains, locus YNL322C, strain KRE1, hits give low values 0.981 | S. cerevisiae deletion strains, locus YNR049C, strain mso1, hits give low values 1.02 | S. cerevisiae deletion strains, locus YNR052C, strain pop2, hits give low values 0.959 | S. cerevisiae deletion strains, locus YOL006C, strain TOP1, hits give low values 1.18 | S. cerevisiae deletion strains, locus YOL012C, strain htz1 0.665 | S. cerevisiae deletion strains, locus YOL147C, strain pex11, hits give low values 1 | S. cerevisiae deletion strains, locus YOR001W, strain rrp6, hits give low values 1.04 | S. cerevisiae deletion strains, locus YOR061W, strain CKA2, hits give low values 1.03 | S. cerevisiae deletion strains, locus YOR069W, strain VPS5, hits give low values 1 | S. cerevisiae deletion strains, locus YOR070C, strain gyp1, hits give low values 1.01 | S. cerevisiae deletion strains, locus YOR080W, strain dia2, hits give low values 1.01 | S. cerevisiae deletion strains, locus YOR083W, strain WHI5, hits give low values 1.02 | S. cerevisiae deletion strains, locus YOR106W, strain vam3, hits give low values 1.05 | S. cerevisiae deletion strains, locus YOR136W, strain idh2, hits give low values 1.01 | S. cerevisiae deletion strains, locus YOR144C, strain elg1, hits give low values 1.01 | S. cerevisiae deletion strains, locus YOR184W, strain ser1, hits give low values 1.09 | S. cerevisiae deletion strains, locus YOR231W, strain MKK1, hits give low values 1.01 | S. cerevisiae deletion strains, locus YOR265W, strain rbl2, hits give low values 1.02 | S. cerevisiae deletion strains, locus YOR270C, strain vph1, hits give low values 1.16 | S. cerevisiae deletion strains, locus YOR290C, strain snf2, hits give low values 1.04 | S. cerevisiae deletion strains, locus YOR316C, strain cot1, hits give low values 0.986 | S. cerevisiae deletion strains, locus YPL051W, strain arl3, hits give low values 1.01 | S. cerevisiae deletion strains, locus YPL055C, strain LGE1, hits give low values 1.06 | S. cerevisiae deletion strains, locus YPL078C, strain atp4, hits give low values 1.03 | S. cerevisiae deletion strains, locus YPL106C, strain sse1, hits give low values 0.99 | S. cerevisiae deletion strains, locus YPL240C, strain hsp82, hits give low values 1.02 | S. cerevisiae deletion strains, locus YPL256C, strain CLN2, hits give low values 0.995 | S. cerevisiae deletion strains, locus YPR119W, strain clb2, hits give low values 0.978 | S. cerevisiae deletion strains, locus YPR141C, strain kar3, hits give low values 0.964 | S. cerevisiae deletion strains, locus YPR163C, strain tif3, hits give low values 0.996 | S. cerevisiae deletion strains, locus YPR167C, strain met16, hits give low values 0.992 | S. cerevisiae deletion strains, strain wtn01, hits give low values 1.02 | S. cerevisiae strains, strain wild type, hits give low values 1.03
